TIM10 inh – growth inhibitors of isogenic TIM10 control yeast, primary screen, counter-screen for tim10-1 yeast inhibitor project, luminescence, uHTS; S. cerevisiae TIM10 strain growth, BacTiter-Glo luminescence, 24 h; inhibition, % at 10 µM; 330,000 tested, 1.4% active; AID 463195, 2010;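 active = inhibition of 40% or more at the single tested concentration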;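 note: wild-type TIM10 isogenic control strain grown at permissive 25 °C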
SKKanGAS inh – S. pyogenes SKKanGAS growth inhibitors in kanamycin, primary screen, streptokinase expression inhibitor project, SKKanGAS strain, BacTiter-Glo luminescence. 6 h. inhibition, % at 7.5 µM. 300,000 tested, 1.3% active. AID 1662, 2009;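 active = mean replicate score, as percent of positive control median, at least 50; inconclusive = mean below 50 but one replicate at or above 50; inactive = mean and every replicate below 50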;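 note: strain carries kanamycin resistance gene driven by streptokinase promoter and grows in 40 µg/ml kanamycin; loss of luminescence reflects streptokinase promoter inhibition or plain growth inhibition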
PfHsp90 yeast 2 – growth inhibition of PfHsp90-expressing yeast, primary screen, antimalarial PfHsp90 inhibitor project, S. cerevisiae, BacTiter-Glo luminescence, single point, set 2; BacTiter-Glo ATP, 48 h; yeast lacking PDR1 and PDR3 efflux regulators; inhibition, % at 9.4 µM; 310,000 tested, 0.32% active;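 active = every replicate shows inhibition above about 80%, whatever the replicate mean, limit read from the data; inconclusive = mean inhibition reaches the set limit but some replicate falls short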
tim10-1 inh – growth inhibitors of tim10-1 mutant yeast, primary screen, luminescence, uHTS | S. cerevisiae tim10-1 ts strain growth, BacTiter-Glo, 24 h | inhibition, % at 20 µM | 330,000 tested, 2.2% active | AID 463190, 2010;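 active = inhibition of at least 40%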;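 note: mutant grown at 25 °C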
tim23-1 inh – growth inhibitors of tim23-1 mutant yeast, primary screen, luminescence, uHTS. S. cerevisiae tim23-1 growth, BacTiter-Glo luminescence, 24 h. 330,000 tested, 1.3% active. inhibition, % at 20 µM;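 active = growth inhibition of the mutant yeast at or above 50%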;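 note: temperature-sensitive mutant grown at 25 °C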
NALP3 yeast inh – NALP3 inflammasome inhibitors in reconstituted yeast, primary screen, luminescence, uHTS | Yeast reconstituted NLRP3/ASC/caspase-1, beta-gal luminescence, 24 h | inhibition, % at 10 µM | 330,000 tested, 0.39% active | AID 2825, 2010;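 active = inhibition of 50% or more; inactive = inhibition below 50%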
tim10-1 conf – growth inhibitors of tim10-1 mutant yeast, confirmation, single concentration, luminescence, S. cerevisiae; shares compounds with tim10-1 inh; 7,400 tested, 56% active; S. cerevisiae tim10-1 ts strain growth, BacTiter-Glo, 24 h; inhibition, % at 20 µM;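 active = inhibition of yeast growth at or above a set limit in either of two repeat tests at 20 µM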;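 note: tim10-1 mutant grown at permissive 25 °C to find synthetic lethal compounds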
A number is an active result; n = inactive; u = inconclusive; x = no result shown. Rows were chosen to be rich in hits. Some 4.6% of all compounds tested hit in one or more screens of this group.

SMILES	TIM10 inh	SKKanGAS inh	PfHsp90 yeast 2	tim10-1 inh	tim23-1 inh	NALP3 yeast inh	tim10-1 conf
CCOC(=O)Cc1csc(NC(=S)NC(=O)C(C)(C)C)n1	n	n	n	41.2	n	n	n
N#Cc1ccccc1S(=O)(=O)Nc1ccc2c(c1)OCCO2	n	n	n	n	n	n	x
Cc1ccc(S(=O)(=O)Nc2cccc3cccnc23)cc1	n	u	n	n	n	n	x
Oc1ccc(/C=N/N=C(c2ccccc2)c2ccccc2)c(O)c1O	x	x	n	x	x	x	x
O=[N+]([O-])c1cc(/C=N\O)ccc1Oc1ccc(F)cc1	n	n	n	46.4	n	n	n
O=C(Cc1c(F)cccc1Cl)Nc1nccs1	n	n	n	n	n	n	x
CNNC(=S)Nc1cccc(C(F)(F)F)c1	n	n	x	n	n	n	x
Cc1ccccc1NC(=S)N(Cc1cccs1)C1CCCC1	n	n	n	n	n	n	x
O=C(COC(=O)CNC(=O)C1CCCCC1)Nc1ccc(Cl)cn1	n	n	x	n	n	n	x
CN1C(N)=NC(=O)/C1=C\c1ccc(Br)cc1	n	n	n	n	n	n	x
Cc1c(NC(=S)NC(=O)c2sc3ccccc3c2Cl)cccc1C(=O)O	n	n	n	n	n	n	x
COC(=O)c1cc(-c2ccc(OC)cc2)n[nH]1	n	n	x	n	n	n	x
Cc1cccc(NC(=O)CN2CCN(C(=O)C3CCCO3)CC2)c1C (centres undefined)	n	n	n	n	n	n	x
O=C(CNC(=O)c1ccco1)NCC(c1ccco1)N1CCCCC1 (centres undefined)	n	x	n	n	n	n	x
Cc1cc(C)n(C(=O)c2ccc([N+](=O)[O-])cc2[N+](=O)[O-])n1	n	n	n	41	n	n	n
COc1cc(/C=C(\C#N)c2nc3ccccc3s2)cc([N+](=O)[O-])c1O	n	n	n	46	n	n	n
O=c1c2c(nc3n1CCCCC3)sc1c(O)c(Br)ccc12	n	n	x	45	n	n	n
O=C1/C(=C\c2ccc(O)cc2)SC(=S)N1/N=C/c1ccc(O)cc1	n	n	n	40.8	n	n	39.0
O=C(NNc1nc(-c2ccccc2)cs1)c1cccs1	n	n	x	n	n	n	x
Cc1occc1C(=O)Nc1ccc(S(=O)(=O)N2CCCC2)cc1	n	n	x	41.6	n	n	n
Cc1c([N+](=O)[O-])c(C(=O)Sc2ccc(Br)cc2)nn1C	n	n	n	47	n	n	46
COc1ccc(C(=O)CSc2nnc(COc3ccc(C#N)cc3)n2-c2ccccc2)cc1	n	n	n	n	n	n	x
COC(=O)c1[nH]c2cc(OC)ccc2c1NC(=O)CCN1CCCCC1	n	n	n	n	n	n	x
Cc1ccc(C)c(S(=O)(=O)N2CCN(C(=O)[C@@H]3CCCN3C(=O)c3cccs3)CC2)c1	n	x	n	n	n	n	x
Cn1nnc(NC(=S)NC(=O)c2cc(Cl)ccc2Cl)n1	n	n	n	41	n	n	n
SMILES	TIM10 inh	SKKanGAS inh	PfHsp90 yeast 2	tim10-1 inh	tim23-1 inh	NALP3 yeast inh	tim10-1 conf
CC(C)N(Cc1nc(-c2ccccc2)no1)C(=O)c1ccc2c(c1)OCO2	n	n	x	81	n	n	n
Cc1cccc(C(=O)N/N=C/c2coc3ccccc3c2=O)c1	n	n	n	n	n	n	x
O=C(N/N=C/c1cccc(O)c1)c1ccc(COc2cccc3cccnc23)cc1	n	n	n	n	n	n	x
CCc1ccccc1N(CC)C(=O)C1CCN(c2ncnc3c2nc2n3CCCCC2)CC1	n	n	n	41.6	n	n	n
Cc1cc2c(c(C)c1Cl)C(c1ccc3c(c1)OCO3)CC(=O)O2 (centres undefined)	n	x	n	n	n	x	x
Cc1nc2ccc(NS(=O)(=O)c3ccc(C)c(C)c3)cc2s1	n	n	n	42.2	n	n	n
C=CCOC(=O)/C(=C\c1ccccc1)NC(=O)c1ccc(C)cc1	n	n	n	40	n	n	n
CCN(CC)c1ncnc2c1sc1nc(C)cc(C)c12	n	n	x	43	n	n	n
COc1ccc(C2/C=C\CN(C(=O)c3ccc(C)cc3)CC(=O)N2Cc2ccc(F)cc2)cc1 (centres undefined)	n	n	x	40.2	n	n	n
C/C(=N\NC(=O)c1nnn(-c2nonc2N)c1-c1ccc(Cl)c(Cl)c1)c1ccncc1	n	n	n	n	n	n	x
COc1cccc(NC(=O)CSc2c3c(nc4ccccc24)CCCC3)c1	n	n	n	42.6	n	n	n
COc1ccc(Nc2nc(-c3cccs3)nc3ccccc23)cc1	n	n	n	n	n	n	x
CC(C)Nc1ncnc2c1cnn2Cc1ccc(Cl)cc1	n	n	n	43.4	n	n	n
Cn1cc(SCC(=O)O)c2ccccc21	n	n	x	n	n	n	x
COC(=O)c1cc(Cl)cc(Cl)c1OS(=O)(=O)N(C)C	n	n	n	40.7	n	n	n
COc1cccc(/C=C/C(=O)Nc2ccccc2N2CCOCC2)c1	n	n	n	n	n	n	x
Cc1cc(O)c(C(C)C)cc1N=Nc1ccccc1C(=O)O	n	n	n	n	n	n	x
O=Cc1ccc2cccnc2n1	n	n	x	n	n	n	x
CC(C)OP(=O)(c1ccc(N(C)C)cc1)C(O)c1ccc(N(C)C)cc1 (centres undefined)	n	n	n	n	n	n	x
O=C(Nc1ccccc1C(=O)N/N=C/c1ccco1)c1ccccc1	n	n	n	41	n	n	n
CCCc1cc(-c2nc(N)ncc2-c2csc(C)n2)c(O)cc1OC	n	n	n	43	n	n	n
Nc1cccnc1Sc1cccc(Cl)c1	n	n	n	41.2	n	n	n
CCOc1cccc(/C=N/NC(=S)Nc2ccccc2[N+](=O)[O-])c1O	n	73.2	n	45.9	n	n	n
